Assay results: PubChem BioAssay AID1159580 (chemical genetic matrix, 2015)
“And” between values parts separate entries of the source, which are not always exact repeats. Identical values can stand only once. Out of some 5,500 compounds screened, about 2,000 (36%) were called active. Roughly 18% stayed inconclusive and do not appear here. Rule as the data show it: active = normalized growth mostly below about 0.91 (no sharp cut-off); inconclusive = no clear call, values can overlap the other calls; inactive = mostly above about 0.92. This is one part of the list.

Test: chemical genetic growth profiling, strain panel (AID 1159580);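 also: tested at 20 µM; growth read once vehicle control cultures reached saturation at 30 °C; 1 = growth at the plate median or of vehicle wells; lower values mean less growth of the strain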
Conditions: S. cerevisiae deletion strains, growth OD
[1] = locus YAL013W, strain DEP1, active compounds read low
[2] = locus YAL040C, strain CLN3, active compounds read low
[3] = locus YCL061C, strain MRC1 (second series), active compounds read low
[4] = locus YDR363W, strain ESC2, active compounds read low
[5] = locus YER002W, strain NOP16, active compounds read low
[6] = locus YGR229C, strain SMI1, active compounds read low
[7] = locus YMR307W, strain GAS1, active compounds read low
[8] = locus YNL128W, strain TEP1, active compounds read low
[9] = locus YNL175C, strain NOP13, active compounds read low
[10] = locus YNL197C, strain WHI3, active compounds read low
[11] = locus YNL224C, strain SQS1, active compounds read low
[12] = locus YNL322C, strain KRE1, active compounds read low
[13] = locus YOR083W, strain WHI5 (second series), active compounds read low
[14] = locus YPL241C, strain CIN2, active compounds read low
[15] = locus YHR030C, strain SLT2, active compounds read low
[16] = locus YHR079C, strain IRE1, active compounds read low
[17] = locus YJL095W, strain BCK1, active compounds read low
[18] = locus YJR066W, strain TOR1, active compounds read low
[19] = locus YLR113W, strain HOG1, active compounds read low
[20] = locus YNL183C, strain NPR1, active compounds read low
[21] = locus YOR231W, strain MKK1, active compounds read low
[22] = locus YPL256C, strain CLN2, active compounds read low

Measured: normalized growth

CCCCN1CCC(COC(=O)c2cc(Cl)c(N)c3c2OCCO3)CC1
inactive: [1] 0.976 | [2] 0.973 | [3] 0.987 | locus YDR150W, strain NUM1, active compounds read low 0.997 | [4] 0.968 | [5] 0.987 | [6] 0.966 | [7] 0.989 | [8] 0.991 | locus YNL153C, strain GIM3, active compounds read low 0.996 | [9] 1 | [10] 0.991 | [11] 1.01 | [12] 0.982 | [13] 0.989 | [14] 0.993

CNC(=O)Oc1ccc2c(c1)[C@]1(C)CCN(C)[C@@H]1N2C
inactive: [1] 1.03 | locus YAL021C, strain ccr4, active compounds read low 1 | locus YAL026C, strain drs2, active compounds read low 1 | locus YAL030W, strain snc1, active compounds read low 1.02 | locus YBL061C, strain skt5, active compounds read low 1.02 | locus YBR009C, strain hhf1, active compounds read low 0.998 | locus YBR021W, strain FUR4, active compounds read low 0.99 | locus YBR023C, strain chs3, active compounds read low 1.02 | locus YBR171W, strain sec66, active compounds read low 1.03 | locus YBR229C, strain ROT2, active compounds read low 1.01 | locus YBR231C, strain swc5, active compounds read low 1.01 | locus YBR279W, strain paf1, active compounds read low 1.03 | locus YCL011C, strain gbp2, active compounds read low 1.03 | locus YCL016C, strain dcc1, active compounds read low 1.05 | locus YCL029C, strain bik1, active compounds read low 1.01 | locus YCL061C, strain MRC1, active compounds read low 1.01 | locus YCL069W, strain vba3, active compounds read low 1.02 | locus YCR088W, strain abp1, active compounds read low 1.02 | locus YDL005C, strain med2, active compounds read low 1.02 | locus YDL035C, strain GPR1, active compounds read low 1.01 | locus YDL040C, strain nat1, active compounds read low 1 | locus YDL074C, strain BRE1, active compounds read low 1.04 | locus YDL101C, strain DUN1, active compounds read low 1.01 | locus YDL134C, strain PPH21, active compounds read low 1.04 | locus YDL185W, strain tfp1, active compounds read low 0.992 | locus YDL192W, strain arf1, active compounds read low 1.02 | locus YDR001C, strain nth1, active compounds read low 1.01 | locus YDR069C, strain doa4, active compounds read low 0.998 | locus YDR101C, strain arx1, active compounds read low 1.02 | locus YDR137W, strain rgp1, active compounds read low 1.05 | locus YDR159W, strain sac3, active compounds read low 0.969 | locus YDR162C, strain NBP2, active compounds read low 1.03 | locus YDR195W, strain ref2 0.977 | locus YDR297W, strain sur2, active compounds read low 1.01 | locus YDR318W, strain mcm21, active compounds read low 1.01 | locus YDR334W, strain swr1, active compounds read low 1.02 | locus YDR335W, strain msn5, active compounds read low 1.01 | locus YDR388W, active compounds read low 1.01 | locus YDR392W, strain spt3, active compounds read low 0.816 | locus YDR502C, strain sam2, active compounds read low 1.01 | locus YEL003W, strain gim4, active compounds read low 1.01 | locus YEL037C, strain rad23, active compounds read low 1.01 | locus YEL061C, strain CIN8 (second series), active compounds read low 1.02 | locus YEL061C, strain CIN8, active compounds read low 1.01 | locus YER015W, strain faa2, active compounds read low 1.01 | locus YER016W, strain bim1, active compounds read low 1.02 | locus YER110C, active compounds read low 1.02 | locus YER111C, strain swi4, active compounds read low 1.01 | locus YER155C, strain BEM2 (second series), active compounds read low 0.99 | locus YER155C, strain BEM2, active compounds read low 0.993 | locus YER167W, strain BCK2, active compounds read low 1.02 | locus YFR010W, strain ubp6, active compounds read low 1.01 | locus YGL078C, strain dbp3, active compounds read low 1.01 | locus YGL086W, strain mad1, active compounds read low 0.999 | locus YGL167C, strain pmr1, active compounds read low 1.02 | locus YGL173C, strain kem1, active compounds read low 1.01 | locus YGL227W, strain vid30, active compounds read low 1.01 | locus YGL240W, strain doc1, active compounds read low 0.992 | locus YGL248W, strain PDE1, active compounds read low 1.01 | locus YGL253W, strain hxk2, active compounds read low 0.989 | locus YGR135W, strain pre9, active compounds read low 1.03 | [6] 1.01 | locus YGR252W, strain gcn5, active compounds read low 1.03 | locus YHR013C, strain ard1, active compounds read low 0.981 | locus YHR027C, strain rpn1, active compounds read low 1.03 | [15] 1.01 and 0.983 | locus YHR079C, strain IRE1 (second series), active compounds read low 1 | [16] 0.97 | locus YHR094C, strain hxt1, active compounds read low 1.01 | locus YHR129C, strain ARP1, active compounds read low 1.02 | locus YHR142W, strain chs7, active compounds read low 1.04 | locus YHR200W, strain rpn10, active compounds read low 1.01 | locus YIL066C, strain RNR3, active compounds read low 1 | locus YIL073C, strain SPO22, active compounds read low 0.995 | locus YIL125W, strain kgd1, active compounds read low 0.999 | locus YIR030C, strain dcg1, active compounds read low 0.992 | locus YJL092W, strain hpr5, active compounds read low 1.01 | locus YJL095W, strain BCK1 (second series), active compounds read low 1.03 | [17] 1.04 and 0.989 | locus YJL115W, strain asf1, active compounds read low 1.02 | locus YJL129C, strain trk1, active compounds read low 1.08 | locus YJL134W, strain LCB3, active compounds read low 1.01 | locus YJL154C, strain vps35, active compounds read low 1.01 | locus YJL164C, strain tpk1, active compounds read low 0.992 | locus YJL166W, strain qcr8, active compounds read low 1.02 | locus YJL168C, strain set2, active compounds read low 1.01 | locus YJL187C, strain SWE1 (second series), active compounds read low 1.03 | locus YJL187C, strain SWE1, active compounds read low 1.01 | locus YJR043C, strain POL32, active compounds read low 1.04 | [18] 0.954 | locus YJR075W, strain HOC1, active compounds read low 1.03 | locus YKL009W, strain mrt4, active compounds read low 1.02 | locus YKL068W, active compounds read low 0.999 | locus YKL085W, strain MDH1 (second series), active compounds read low 0.997 | locus YKL085W, strain MDH1, active compounds read low 0.997 | locus YKL160W, strain elf1, active compounds read low 1.02 | locus YKL190W, strain CNB1, active compounds read low 1.01 | locus YKR001C, strain vps1, active compounds read low 1.02 | locus YKR026C, strain gcn3, active compounds read low 1.02 | locus YKR091W, strain srl3, active compounds read low 1.02 | locus YLL001W, strain dnm1, active compounds read low 1.07 | locus YLL026W, active compounds read low 1.01 | locus YLL041C, strain sdh2, active compounds read low 1 | locus YLR027C, strain aat2, active compounds read low 0.998 | locus YLR039C, strain RIC1, active compounds read low 1.12 | locus YLR058C, strain SHM2, active compounds read low 1.01 | locus YLR102C, strain apc9, active compounds read low 1 | [19] 0.991 | locus YLR221C, strain rsa3, active compounds read low 1.04 | locus YLR258W, strain gsy2, active compounds read low 1 | locus YLR262C, strain YPT6 (second series), active compounds read low 1.05 | locus YLR262C, strain YPT6, active compounds read low 1.19 | locus YLR268W, strain sec22, active compounds read low 1.02 | locus YLR320W, strain mms22, active compounds read low 1.06 | locus YLR330W, strain CHS5, active compounds read low 1.01 | locus YLR342W, strain FKS1 (second series), active compounds read low 1.03 | locus YLR342W, strain FKS1, active compounds read low 1.02 | locus YLR357W, strain rsc2, active compounds read low 1.02 | locus YLR370C, strain arc18, active compounds read low 1.03 | locus YLR371W, strain rom2, active compounds read low 1 | locus YLR384C, strain iki3, active compounds read low 1.02 | locus YLR418C, strain cdc73, active compounds read low 0.991 | locus YML016C, strain PPZ1, active compounds read low 1.01 | locus YML032C, strain rad52, active compounds read low 1.01 | locus YML120C, strain ndi1, active compounds read low 1.05 | locus YML124C, strain tub3, active compounds read low 1.01 | locus YMR058W, strain fet3, active compounds read low 1.01 | locus YMR078C, strain ctf18, active compounds read low 0.996 | locus YMR125W, strain sto1, active compounds read low 1.04 | locus YMR129W, active compounds read low 1.01 | locus YMR205C, strain PFK2, active compounds read low 1.02 | locus YMR223W, strain ubp8, active compounds read low 1.01 | locus YMR231W, strain pep5, active compounds read low 1 | locus YMR263W, strain SAP30, active compounds read low 1.01 | [7] 1.03 | locus YNL067W, strain RPL9B, active compounds read low 1.03 | locus YNL071W, strain lat1, active compounds read low 1.01 | [8] 1.01 | [20] 0.944 | locus YNL209W, strain ssb2, active compounds read low 1.02 | locus YNL233W, strain BNI4, active compounds read low 1.02 | locus YNL248C, strain rpa49, active compounds read low 0.969 | locus YNL250W, strain rad50, active compounds read low 1.01 | locus YNL271C, strain bni1, active compounds read low 0.999 | locus YNL298W, strain CLA4, active compounds read low 1.01 | locus YNL307C, strain MCK1, active compounds read low 1.01 | locus YNL322C, strain KRE1 (second series), active compounds read low 1.02 | locus YNR049C, strain mso1, active compounds read low 1.01 | locus YNR052C, strain pop2, active compounds read low 1 | locus YOL006C, strain TOP1, active compounds read low 0.963 | locus YOL012C, strain htz1 0.928 | locus YOL147C, strain pex11, active compounds read low 1 | locus YOR001W, strain rrp6, active compounds read low 0.96 | locus YOR061W, strain CKA2, active compounds read low 1.02 | locus YOR069W, strain VPS5, active compounds read low 1.01 | locus YOR070C, strain gyp1, active compounds read low 1.03 | locus YOR080W, strain dia2, active compounds read low 1.02 | locus YOR083W, strain WHI5, active compounds read low 1.03 | locus YOR106W, strain vam3, active compounds read low 1.04 | locus YOR136W, strain idh2, active compounds read low 1.02 | locus YOR144C, strain elg1, active compounds read low 1.01 | locus YOR184W, strain ser1, active compounds read low 1.06 | [21] 0.96 | locus YOR265W, strain rbl2, active compounds read low 1.01 | locus YOR270C, strain vph1, active compounds read low 1.13 | locus YOR290C, strain snf2, active compounds read low 1.07 | locus YOR316C, strain cot1, active compounds read low 1.02 | locus YPL051W, strain arl3, active compounds read low 0.978 | locus YPL078C, strain atp4, active compounds read low 0.997 | locus YPL106C, strain sse1, active compounds read low 1.06 | locus YPL240C, strain hsp82, active compounds read low 1.03 | [14] 1.01 | [22] 0.986 | locus YPR119W, strain clb2, active compounds read low 1.01 | locus YPR141C, strain kar3, active compounds read low 1.01 | locus YPR163C, strain tif3, active compounds read low 1.03 | locus YPR167C, strain met16, active compounds read low 1.01 | strain wtn01, active compounds read low 1.01

CN(C)CC[C@@H](c1ccc(Br)cc1)c1ccccn1
inactive: [2] 1.05 | [3] 0.993 | [4] 0.97 | [5] 0.99 | locus YGR078C, strain PAC10, active compounds read low 0.991 | [7] 1.01 | [8] 0.984 | [9] 0.988 | [10] 0.928 | [11] 0.985 | [12] 0.983 | [13] 0.912 | locus YPL055C, strain LGE1, active compounds read low 1

CCN(CC)CCOCCOC(=O)C(CC)(CC)c1ccccc1
inactive: [15] 0.99 | [16] 1.01 | [17] 0.988 | [18] 0.902 | [19] 1.03 | [20] 0.908 | [21] 0.993 | [22] 0.972
